An excerpt weighted towards active compounds, which were near 4.1% of everything screened.
DAX1 inh-1 – DAX1 (NR0B1) inhibitors, primary screen, cell-based, HEK293, Gal4-DAX1, luciferase luminescence | Nuclear receptor subfamily 0 group B member 1 (Homo sapiens), P51843 | HEK293 Gal4-DAX1 luciferase reporter | inhibition, % at 6.75 µM | 340,000 tested, 0.99% active | AID 504766, 2011;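 active = inhibition above the mean over all tested compounds plus 3 SD, cut at about 4.2% in these data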;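 also: 0% = DAX1-transfected cells with DMSO and 100% = empty-vector control cells with DMSO; inhibition shows as a rise in luminescence from relieved DAX1 repression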
DAX1 inh-2 – DAX1 (NR0B1) inhibitors on StAR promoter, primary screen, cell-based, luminescence, SF-1 (NR5A1), full-length DAX-1. HEK293T StAR-luciferase reporter, SF-1/DAX-1 repression relief. inhibition, % at 6.8 µM. 370,000 tested, 1.1% active. AID 652010, 2013;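 active = inhibition above the mean over all tested compounds plus 3 SD, cut at about 3.6% in these data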;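 also: 0% = DAX-1 cells with DMSO and 100% = cells lacking DAX-1 with DMSO; higher inhibition means more luminescence from relief of DAX-1 repression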
hcDAF12 agonist – H. contortus DAF-12 nuclear receptor activators, primary screen, cell-based, luminescence, HEK293, lit1-tk-luc reporter; HEK293 hcDAF-12 lit1-tk-luc reporter; 0% DMSO, 100% Δ7-dafachronic acid; activation, % at 6.8 µM; 370,000 tested, 1.4% active; AID 652067, 2013;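 active = activation above the mean of all tested compounds plus 3 SD, cut at about 5.5% in these data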;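 also: 100% = response to 3 µM Δ7-dafachronic acid high control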
ssDAF-12 act – S. stercoralis DAF-12 nuclear receptor activators, primary screen, cell-based, luminescence, HEK293, GRIP1 co-expression, lit1-tk-luc; AID 652126, 2013; Nuclear hormone receptor DAF-12 (Strongyloides stercoralis); HEK293 ssDAF-12/GRIP1 lit1-tk-luc reporter; % of 3 µM dafachronic acid response; activation, % at 6.8 µM; 370,000 tested, 1% active;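 active = activation above the mean over all tested compounds plus 3 SD, cut at about 0.9% in these data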;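 also: 0% = DMSO-only wells and 100% = 3 µM delta7-dafachronic acid wells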
hgDAF-12 ag – H. glycines DAF-12 receptor agonists, primary screen, cell-based, luminescence, HEK293, GAL4 fusion, UAS-luciferase. 370,000 tested, 1.8% active. Nuclear hormone receptor DAF-12 (Heterodera glycines), GAL4 fusion. activation, % at 6.8 µM. AID 687014, 2013. HEK293 GAL4-hgDAF12 UAS-luciferase reporter, agonist luminescence; normalized to butyrate control;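 active = activation above a cutoff set at the mean of all screened compounds plus 3 SD, cut at about 10% in these data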;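 also: 0% = DMSO wells and 100% = sodium butyrate wells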
LXR ag – LXR agonists, Gal4 luciferase reporter, confirmation, counter-screen for hcDAF-12 agonist project, cell-based, luminescence, HEK293, H. contortus campaign | 3,400 tested, under 10 active | shares compounds with hcDAF12 agonist | activation, % at 6.8 µM | AID 743027, 2013 | HEK293 Gal4-LXR tk-luc reporter, 24 h; normalized: DMSO 0%, positive control 100%;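 active = mean percent activation of the reporter above a cutoff set as the average over tested compounds plus their standard deviation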
Target sequence (P55055 whole entry, looked up, the tested form may be a part): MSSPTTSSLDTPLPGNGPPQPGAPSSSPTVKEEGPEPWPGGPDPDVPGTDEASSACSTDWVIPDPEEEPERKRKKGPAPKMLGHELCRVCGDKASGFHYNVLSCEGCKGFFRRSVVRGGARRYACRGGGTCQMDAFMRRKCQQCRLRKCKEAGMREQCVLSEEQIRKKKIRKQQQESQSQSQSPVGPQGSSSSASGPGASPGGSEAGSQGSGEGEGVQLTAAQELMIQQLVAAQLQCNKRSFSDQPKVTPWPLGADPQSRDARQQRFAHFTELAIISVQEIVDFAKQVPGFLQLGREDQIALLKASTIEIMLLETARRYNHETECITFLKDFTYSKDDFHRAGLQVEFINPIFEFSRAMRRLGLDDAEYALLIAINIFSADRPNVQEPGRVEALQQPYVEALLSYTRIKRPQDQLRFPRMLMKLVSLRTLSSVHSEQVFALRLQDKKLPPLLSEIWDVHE
hcDAF12 conf – H. contortus DAF-12 receptor agonists, confirmation, cell-based, luminescence, HEK293, lit1-tk-luc, triplicate; shares compounds with hcDAF12 agonist; HEK293 hcDAF-12 lit1-tk-luc reporter; % of Δ7-dafachronic acid response; activation, % at 6.8 µM; 3,400 tested, 61% active; AID 743032, 2013;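 active = mean activation across triplicate tests above the threshold derived from the earlier primary screen, cut at about 5.5% in these data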;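 also: 0% = DMSO only wells and 100% = 3 µM Δ7-dafachronic acid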
hgDAF12 ag – H. glycines DAF-12 receptor agonists, confirmation, cell-based, luminescence, HEK293, GAL4-LBD fusion; shares compounds with hgDAF-12 ag; HEK293 GAL4-hgDAF12 luciferase reporter, agonist mode; percent of butyrate response; activation, % at 6.8 µM; 3,300 tested, 80% active; AID 743050, 2013;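 active = mean activation over triplicate wells above the hit cutoff derived from the earlier primary screen, cut at about 11% in these data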;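 also: 0% = DMSO low control and 100% = 2 mM sodium butyrate high control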
LXRb DAF12 ctr – LXR agonists, Gal4 luciferase reporter, confirmation, counter-screen for hgDAF-12 agonist project, cell-based, luminescence, HEK293, H. glycines campaign | shares compounds with hgDAF-12 ag | 24 h | activation, % at 6.8 µM | 3,300 tested, under 10 active;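 active = mean activation of the triplicate above a set limit carried over from the primary screen, none filed active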
Active calls of the source: *; x = not tested or not shown.

SMILES	DAX1 inh-1	DAX1 inh-2	hcDAF12 agonist	ssDAF-12 act	hgDAF-12 ag	LXR ag	hcDAF12 conf	hgDAF12 ag	LXRb DAF12 ctr
O=C1NC[C@H](CCCCN2CCN(CCC3CCCCC3)C(=O)C2=O)N(CCc2ccc(O)cc2)C1=O	x	-1	0	-1	2	x	x	x	x
Cc1cc(OCCN2CCOCC2)ccc1[N+](=O)[O-]	0	2	5	0	4	x	x	x	x
CCOc1ncccc1C(=O)Nc1nc(SC)ns1	2	1	6.9*	0	14*	0	6.1*	11*	0
Cc1ccc(NC(=O)c2ccc(Cl)cc2Cl)cc1O	7.7*	3	9.6*	1.9*	17*	1	6.2*	15*	1
COC(=O)c1cc(Nc2cc(C)c3c(O)cccc3n2)cc(C(=O)OC)c1	3	-1	-2	-2	-1	x	x	x	x
O=C(NCC1CCCO1)/C(=C/c1ccccc1)NC(=O)c1ccccc1 (stereo not drawn)	-2	0	0	-1	4	x	x	x	x
O=C(c1ccco1)N1CCC(Oc2cccnc2)CC1	x	0	-2	-1	1	x	x	x	x
O=C(Nc1ccccc1)c1cc2ccccc2o1	-1	3	13*	1.9*	19*	2	17*	22*	1
N/C(=N\OC(=O)c1cccs1)c1ccccc1	2	1	7.4*	2.3*	16*	1	3	15*	1
CC(=O)Nc1ccc(N/C=C/C(=O)c2ccc(C)o2)cc1	0	0	-1	-1	0	x	x	x	x
COc1cccc(-c2nc(-c3ccc(Br)o3)no2)c1	5.4*	4.4*	7.6*	2.0*	31*	1	12*	23*	1
CN1C(=O)c2cc(NC(=O)Nc3ccccc3)ccc2OC[C@H]2O[C@@H](CC(=O)NC3CCC3)CC[C@@H]21	x	1	0	-1	-1	x	x	x	x
Cc1cc(O)ccc1N/C=C/c1onc(C)c1[N+](=O)[O-]	1	2	7.9*	0.9*	17*	1	6.2*	15*	1
CN(Cc1ccccc1)C(=O)CN1C(=O)NC2(CCCC2)C1=O	0	-1	1	-1	2	x	x	x	x
Cc1ccc(NC(=O)c2cc3nc(C)cc(C)n3n2)cc1	0	4.3*	8.5*	1	16*	1	5	17*	1
Cc1cc(-c2nnc(CCC(=O)NCc3cccc(C(F)(F)F)c3)o2)no1	0	-1	0	0	3	x	x	x	x
Cc1ccc(N2C(=O)CC(Cn3nc(C)cc3C)C2=O)cc1 (stereo not drawn)	-1	1	0	-1	1	x	x	x	x
COc1ccccc1Cc1c(-c2ccco2)nc2ccc(C)cn12	x	1	1	0	5	x	x	x	x
COc1ccc([C@H]2OC(=O)C[C@@H]2C(=O)N2CCN(c3ccccc3F)CC2)cc1OC	x	-1	0	-2	0	x	x	x	x
CCOC(=O)[C@]12CCCCC/C=C\1N(CCc1ccc(Cl)cc1)C(=O)[C@H]2CC(=O)NCCCOC	x	-1	-3	-2	0	x	x	x	x
c1ccc(Nc2nc(-c3ccccc3)ns2)cc1	2	2	16*	2.0*	22*	2	9.5*	29*	1
CCc1ccc(C2CC(c3ccco3)=NN2S(C)(=O)=O)cc1 (stereo not drawn)	2	3	9.2*	1.3*	18*	1	8.9*	18*	1
Cc1occc1C(=O)N/N=C/c1ccc(-c2ccccc2)cc1	0	3	7.9*	1.1*	19*	2	5	21*	1
CCOc1ccc(-c2c(=O)n(O)c3ccccc3[n+]2[O-])cc1	1	3	7.8*	0	21*	0	3	41*	1
COC(=O)[C@]12C[C@H](CC(=O)NCCCN3CCCC3=O)C(=O)N(CCc3ccc(OC)c(OC)c3)C1=C[C@H](C1CCCC1)O[C@@H]2C	x	0	-2	-2	-1	x	x	x	x
SMILES	DAX1 inh-1	DAX1 inh-2	hcDAF12 agonist	ssDAF-12 act	hgDAF-12 ag	LXR ag	hcDAF12 conf	hgDAF12 ag	LXRb DAF12 ctr
CC(=O)Nc1ccc(NC(=O)c2ccccc2F)cc1	3	1	0	0	2	x	x	x	x
O=C1CC(c2ccccc2)Sc2nc3ccccc3n21 (stereo not drawn)	3	4.0*	6.9*	1.1*	19*	1	7.3*	12*	1
Cc1ccccc1NC(=S)c1ccc2ccccc2n1	1	1	14*	1.3*	13*	0	7.9*	13*	0
Cc1ccc(N2C(=O)c3ccccc3NC2(C(=O)O)c2ccccc2)cc1Cl (stereo not drawn)	4.8*	2	9.9*	0	19*	0	3	12*	0
COc1ccc(-c2noc(C3CCCN(C(=O)Nc4ccc(C)c(F)c4)C3)n2)cc1 (stereo not drawn)	x	-1	-1	-1	4	x	x	x	x
Cc1nc(N)sc1N=Nc1ccc(Br)cc1	5.4*	3.9*	8.6*	1.5*	17*	1	4	21*	1
Cc1ccnc(N/C=C/C(=O)c2ccc(Br)cc2)c1	0	3	9.0*	0	18*	2	7.2*	21*	1
CN1N=C(C(=O)N2CCc3c([nH]c4ccccc34)C2c2c(F)cccc2Cl)CCC1=O (stereo not drawn)	5.3*	2	6.7*	1	15*	0	6.7*	7	0
CC(=O)NC(C)(c1ccccc1)c1nc(-c2ccc(N(C)C)cc2)cs1 (stereo not drawn)	x	0	-2	-1	-1	x	x	x	x
CC(=O)Nc1cc2nn(-c3ccccc3)nc2cc1C	-1	2	7.0*	1.4*	18*	2	5	19*	1
CCc1ccc(NC(=O)COc2ccc(F)cc2C(=O)c2cnn(-c3ccccc3)c2)cc1	2	2	12*	1	18*	0	7.8*	7	0
